KDM5B inh – blocks human KDM5B histone demethylase activity. Potency, µM (doses to about 57.7 µM), most hits filed as inhibitors. Q9UGL1. 2.6% of 220,000 active. KDM5B demethylase, FDH-coupled NADH fluorescence (FDH is formaldehyde dehydrogenase); note: potency is the fitted concentration of half-maximal effect; 0% is about no effect; nearly all actives have a fitted effect of over 70% in size
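Here, H3K4me3 peptide (12.5 µM in substrate mix) is demethylated by KDM5BΔAP, 200 nM final, after 10 min compound exposure. Formaldehyde product is coupled through FDH (0.25 U/mL in mix) to NADH fluorescence; 30-min ΔRFU feeds dose-response curves.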
IP6K1 inh – blocks human inositol hexakisphosphate kinase 1; Q92551; IP6K1 kinase, ADP-Glo luminescence, 2 h; hits give low values; activity change, % (series mostly up to about 58 µM); 0.81% of 140,000 active; AID 1645851; in the data active = activity change below about -25%; note: % is set by controls: 0 for no effect and ±100 for the full control effect
Target sequence (Q92551 whole entry, looked up): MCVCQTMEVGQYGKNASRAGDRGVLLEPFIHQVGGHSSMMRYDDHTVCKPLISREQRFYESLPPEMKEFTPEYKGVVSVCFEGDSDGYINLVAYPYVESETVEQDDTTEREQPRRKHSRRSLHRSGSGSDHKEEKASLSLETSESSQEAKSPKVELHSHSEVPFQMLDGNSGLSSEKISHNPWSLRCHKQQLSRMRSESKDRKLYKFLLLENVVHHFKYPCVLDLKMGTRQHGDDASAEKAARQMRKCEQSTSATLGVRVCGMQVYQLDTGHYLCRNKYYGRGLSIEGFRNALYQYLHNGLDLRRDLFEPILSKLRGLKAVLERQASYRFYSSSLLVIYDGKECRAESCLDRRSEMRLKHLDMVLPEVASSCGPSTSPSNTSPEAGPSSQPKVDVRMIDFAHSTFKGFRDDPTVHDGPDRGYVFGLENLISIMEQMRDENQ
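ADP-Glo luminescence measures ADP made by human IP6K1 during a 2 h RT reaction with ATP/IP6 (mix at 1.3 mM/130 uM); top library doses 57.5 and 19.1 uM final.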
SNCA viab count – cell viability loss counter-screen. HEK-293-SNCA-luc viability, GF-AFC fluorescence, 24 h. 0.12% of 150,000 active. Potency, µM (series often up to 57.1 µM), for the others: top-dose activity change, negative = cytotoxicity, actives largely listed as cytotoxic;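 note: potency is the fitted concentration of half-maximal effect; 0% = DMSO-treated cells and -100% = medium-only wells without cells; nearly all actives have a fitted effect of over 30% in size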
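HEK-293-SNCA-luc cells (1500/well) plated 24 h, then exposed 24 h to a dilution series; GF-AFC added 30 min at 37C, fluorescence 405/540 nm; normalised to medium-only and DMSO wells, Hill fit.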
SNCA expr inhib – reduces expression of the alpha-synuclein gene. HEK-293 SNCA-luciferase knock-in, luminescence, 24 h. AID 1671194. Potency, µM (titrated, usually from 57.2 µM), without a hit: top-dose activity change, negative = inhibition, actives largely listed as inhibitors. 0.17% of 140,000 active;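 note: potency is the fitted concentration of half-maximal effect; plate controls were DMSO cells for no effect and cell-free wells for full effect; nearly all actives have a fitted effect of over 45% in size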
* hit, by the source's call; i = inactive; ? = inconclusive; . = no result shown; [ ] = dose if it differs, or a comment. Most compounds without a hit are left out; they make up all but 2.8% or so of the library. Unless noted, calls come from the whole dose curve; as a rule, active = well fitted curve in the direction sought with a large enough effect; inconclusive = small, poorly fitted or top-dose-only effect, or another doubt; inactive = no such curve, though single readings can be large; an effect the other way counts as inactive or inconclusive.

SMILES | KDM5B inh | IP6K1 inh | SNCA viab count | SNCA expr inhib
O=C(Nc1ccc2cn[nH]c2c1)c1ccc2c(c1)OCCN(c1ccccc1)C2 | 32µM* | 6 | ? | 8%[87.6 µM]
O=C(CCC1CCCN(S(=O)(=O)c2ccccc2F)C1)NCCN1CCOCC1 (centres undefined) | 20µM* | 3 | 13% | -23%
CC1=C[C@@H](CNC(=O)C2CCC2)[C@H](C(C)C)C[C@H]1Cc1nc2ccc(F)cc2[nH]1 | i | 17 | ? | -20%[87.6 µM]
CCNC(=O)c1cc(NC(=O)C(C)C)cc2nc(C)ccc12 | 25µM* | 30 | 4% | -14%
COc1ccc(C(=O)N[C@@H]2CN(c3ncccn3)C[C@H]2CN(C)C)cc1F | 25µM* | 5 | -11% | -25%
CC(OC(=O)c1nn(-c2ccccc2)c(=O)c2ccccc12)C(=O)Nc1ccc(N2CCOCC2)cc1 (centres undefined) | i | . | . | .
O=C(Nc1ccc(Cl)cc1)c1nc2c(o1)CCN(CC1CC1)CC2 | i | 9 | 5%[87.6 µM] | 52%[87.6 µM]
CC(C)(C)OC(=O)N1CC(Nc2cccc(C(F)(F)F)c2)C1 | i | -2 | -6% | -10%
O=C(NCc1nnc2ccc(-c3ccccc3)nn12)c1ccc(Cl)cc1 | 28µM* | 5 | -15% | 1%
CCOCCn1c(N2CCN(Cc3cccc(C)c3)CC2)nc2c1c(=O)[nH]c(=O)n2C | i | . | . | .
CN1Cc2cccn2CC1CNC(=O)c1ccsc1 (centres undefined) | 20µM* | -11 | -16% | -11%
Cc1cc(C(=O)N[C@H]2[C@H](O)[C@H](O)C[C@@H]2c2ccc(N3CCOCC3)nc2)nn1C | 32µM* | 7 | -6%[87.6 µM] | 37%[87.6 µM]
O=C1Nc2ccccc2CN(CC2CCCC2)C12CCNC2 (centres undefined) | 89µM* | -18 | -12% | 29%
OCC1(Cc2ccc(F)cc2F)CCCN(c2cnc3ccccc3n2)C1 (centres undefined) | 28µM* | -22 | ? | ?
CCCn1cc2c3c(cccc31)CN(C(=O)COc1ccc(F)cc1)CC2 | 32µM* | 23 | 7% | -3%
CCCCCCNc1nc2c(c(=O)n(C)c(=O)n2C)n1Cc1cccc(Cl)c1 | i | . | . | .
CNC(C)c1ccc(Oc2ccccc2)cc1 (centres undefined) | i | 4 | -18%[87.6 µM] | 0%[87.6 µM]
Cc1ccc(/C=C/c2onc(C)c2S(=O)(=O)N2CCC(C(=O)NCc3ccco3)CC2)cc1 | ? | 4 | -4% | 3%
CCn1ccc(C(=O)N2CCc3nc(NC)nc(C(=O)N4CCCC4)c3C2)n1 | 18µM* | 11 | -5% | -22%
COc1cccc(CN2CCNc3cc(Nc4ccccc4)ncc3C2)c1 | ? | -13 | ? | 24%[87.6 µM]
O=C(NCCc1ccc(F)cc1)C1CCCN(Cc2cccc(-c3cccs3)c2)C1 (centres undefined) | . | 0 | . | .
Oc1ccccc1CN1CCNc2cnc(OCc3cccnc3)cc2C1 | ? | -16 | -1%[87.6 µM] | -35%[87.6 µM]
O=C(CSCc1ccc(F)cc1)N1CCc2c([nH]c3ccccc23)C1c1ccc(Cl)cc1 (centres undefined) | ? | 20 | -6% | 10µM*
Cc1cccc(CNC(=O)Cc2ccc(N(Cc3ccc(F)cc3)C(=O)c3ccco3)cc2)c1 | ? | 10 | -8% | -14%
C1=C(c2nc(-c3ccc(N4CCOCC4)cc3)cc3c2ccn3Cc2cccnc2)CCOC1 | 28µM* | 1 | 0% | -1%
SMILES | KDM5B inh | IP6K1 inh | SNCA viab count | SNCA expr inhib
Cc1ccc(Nc2ccnc(N3CCN(C(=O)C4CC4)CC3)n2)cc1 | . | 0 | -16%[87.6 µM] | 30%[87.6 µM]
CCc1ccc(NC(=O)N2CCc3c(nc4cc(-c5ccc(OC)cc5)[nH]n4c3=O)C2)cc1 | ? | 26 | 5% | 54%
O=C(NCc1csc(-c2cnccn2)n1)[C@H]1CCC[C@H](O)C1 | 28µM* | 14 | -2% | 25%
Cc1ccc(C(O)Cn2ccn3nc(-c4ccc(F)cc4)cc3c2=O)cc1C (centres undefined) | i | -1 | -4% | -8%
COc1ccc(-c2noc(-c3nc(Cc4ccccc4)no3)n2)cc1OC | 28µM* | 7 | -16% | -10%
Cn1cc([C@@H](NC(=O)c2nc3ccccc3[nH]c2=O)C2CC(O)C2)cn1 (some centres undefined) | 32µM* | -8 | 11% | 20%
O=C(O)C1=NOC2CN(Cc3cccc(C(F)(F)F)c3)CC12 (centres undefined) | 100µM* | 1 | 5% | 7%
Cc1nnc(SCC(=O)c2c[nH]c(C(=O)N3CCCC3)c2)n1C1CCCCC1 | i | . | . | .
O=C(Cc1ccc(Cl)cc1Cl)N1CCN(S(=O)(=O)N2CCCC2)CC1 | i | . | . | .
Cc1nn(-c2ccccc2)c2c1C(C)N(C1CN(C(=O)c3cccc(Cl)c3)C1)C2=O (centres undefined) | . | 0 | . | .
Cc1ccc(-c2nc3cnccn3c2NCCC(=O)N2CCCCC2)cc1 | 32µM* | 18 | ? | -12%
Cn1c(C(=O)NC2CCN(Cc3ccccc3)CC2)cc2c1CCN(Cc1ccccc1)C2 | 20µM* | -8 | -2% | -29%
O=C(CN1C(=O)NC(c2ccc(Cl)cc2)C2=C1COC2=O)Nc1cc(F)cc(F)c1 (centres undefined) | i | 5 | -9% | -8%
COc1ccc(-c2nc(C(=O)NC3CC3)n3ccccc23)cc1 | 32µM* | 17 | 2%[87.6 µM] | -5%[87.6 µM]
O=C(NCC1CC1)C1CCCN(Cc2cccc(-c3ccsc3)c2)C1 (centres undefined) | . | -2 | . | .
CN(C)S(=O)(=O)c1cc(NC(=O)CN2CCc3sccc3C2c2ccccc2)ccc1Cl (centres undefined) | i | . | . | .
CC(C)c1noc(-c2cccn3c(CNC(=O)CCC4CCCC4)nnc23)n1 | 16µM* | 11 | -5% | -4%
Cc1nn(-c2ccccc2)c2c1C(C)N(CC1CN(Cc3ccc(F)cc3)C1)C2=O (centres undefined) | . | 4 | . | .
CC(C)NC(=O)N1CCC2(CC1)CN(C(=O)c1ccnc(N)c1)Cc1ccccc1O2 | 79µM* | 10 | 3% | 14%
Cc1cc(N2CCOCC2)nc2ccc(NC(=O)NCC(C)C)cc12 | i | . | . | .
Cn1nc(C2CCCC2)cc1NC(=O)c1ccccc1F | . | -1 | 6%[87.6 µM] | 87%[87.6 µM]
Cc1cccc(OCC2(CNC(=O)c3cc(C)nn3C)C[C@@H](O)[C@@H](O)C2)n1 (some centres undefined) | 32µM* | 11 | -9%[87.6 µM] | 26%[87.6 µM]
CNC(=O)NC(=O)CN(Cc1ccc(C#N)cc1)Cc1cccc(F)c1 | i | . | . | .
COc1ccc(Nc2ncc(-c3ccccc3OC)c3c2OCC3)cc1 | 35µM* | -8 | ? | 38%[87.6 µM]
COc1ccc(CNC(=O)c2cc3c(N4CCCC4)nc(C)cn3n2)cc1 | i | -7 | -8% | -1%
c1cncc(-c2ccnc(NCCCN3CCCc4ccccc43)n2)c1 | ? | 3 | 6% | -9%
O=C(NCCc1cccnc1)c1ccc(Cl)cc1Cl | i | . | . | .
CNC(=O)c1cccnc1N1CCOC(c2ccc3cc(OC)ccc3c2)C1 (centres undefined) | i | -1 | -12% | 107%
